# Experimental data: paper PMC7862700, “An all-to-all approach to the identification of sequence-specific readers for epigenetic DNA modifications on cytosine”
# Legend:
# Test in all cases: DAPPL (digital affinity profiling via proximity ligation, sequencing); 10 mM Tris-HCl pH 7.5, 50 mM NaCl, 1 mM DTT, 4% glycerol, room temperature, 30 min; GST-TFs on glutathione beads, 16-mer random dsDNA library, 0.1% formaldehyde crosslink after washing; high values mean tight binding
# [1] = molecular target: T1, FEV (Homo sapiens, UniProt Q99581 1-238); details: protein: recombinant; tags: N-terminal GST; dsDNA, one strand shown
# T1 sequence: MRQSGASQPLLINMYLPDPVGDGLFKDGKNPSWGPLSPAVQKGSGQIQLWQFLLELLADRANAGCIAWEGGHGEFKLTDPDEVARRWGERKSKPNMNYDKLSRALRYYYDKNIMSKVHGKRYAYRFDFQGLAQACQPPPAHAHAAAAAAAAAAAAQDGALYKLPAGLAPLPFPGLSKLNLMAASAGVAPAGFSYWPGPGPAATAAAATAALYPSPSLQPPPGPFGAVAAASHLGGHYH
# How it was run: (§1)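 Binding signal is each hexamer's read frequency for a factor divided by its frequency in the tag-only sample. The factors were GST-fused human transcription factors from yeast, captured on glutathione beads, DNA-barcoded and pooled with that sample. Pools were incubated with 200 nmole of a random double-stranded 16-mer DNA library in Tris/NaCl/DTT/glycerol buffer at room temperature for 30 min, then washed, crosslinked with 0.1% formaldehyde, proximity-ligated with BsaI/T4 ligase (1 h, 37 °C), PCR-amplified and sequenced on an Illumina NextSeq500.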
# [2] = molecular target: ETV5 (Homo sapiens, UniProt P41161 1-510); details: protein: recombinant; tags: N-terminal GST; dsDNA, one strand shown
# Sequence of ETV5 (P41161 whole entry): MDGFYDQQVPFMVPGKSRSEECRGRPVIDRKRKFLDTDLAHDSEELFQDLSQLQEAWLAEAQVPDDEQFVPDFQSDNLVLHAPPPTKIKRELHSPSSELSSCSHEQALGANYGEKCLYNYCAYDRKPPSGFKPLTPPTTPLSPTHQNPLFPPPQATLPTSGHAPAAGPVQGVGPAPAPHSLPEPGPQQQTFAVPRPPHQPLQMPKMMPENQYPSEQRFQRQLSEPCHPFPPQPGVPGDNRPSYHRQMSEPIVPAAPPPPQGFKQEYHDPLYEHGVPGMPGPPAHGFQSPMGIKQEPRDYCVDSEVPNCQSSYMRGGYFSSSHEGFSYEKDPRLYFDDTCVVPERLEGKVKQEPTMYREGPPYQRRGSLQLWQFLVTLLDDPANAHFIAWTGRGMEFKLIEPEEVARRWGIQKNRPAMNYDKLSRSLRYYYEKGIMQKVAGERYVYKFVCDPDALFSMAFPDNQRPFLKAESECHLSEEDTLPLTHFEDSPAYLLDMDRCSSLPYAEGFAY
# How it was run: as §1
# [3] = molecular target: HSF1 (Homo sapiens, UniProt Q00613 1-529); details: protein: recombinant; tags: N-terminal GST; chain copies: 3; dsDNA, one strand shown
# Sequence of HSF1 (Q00613 whole entry): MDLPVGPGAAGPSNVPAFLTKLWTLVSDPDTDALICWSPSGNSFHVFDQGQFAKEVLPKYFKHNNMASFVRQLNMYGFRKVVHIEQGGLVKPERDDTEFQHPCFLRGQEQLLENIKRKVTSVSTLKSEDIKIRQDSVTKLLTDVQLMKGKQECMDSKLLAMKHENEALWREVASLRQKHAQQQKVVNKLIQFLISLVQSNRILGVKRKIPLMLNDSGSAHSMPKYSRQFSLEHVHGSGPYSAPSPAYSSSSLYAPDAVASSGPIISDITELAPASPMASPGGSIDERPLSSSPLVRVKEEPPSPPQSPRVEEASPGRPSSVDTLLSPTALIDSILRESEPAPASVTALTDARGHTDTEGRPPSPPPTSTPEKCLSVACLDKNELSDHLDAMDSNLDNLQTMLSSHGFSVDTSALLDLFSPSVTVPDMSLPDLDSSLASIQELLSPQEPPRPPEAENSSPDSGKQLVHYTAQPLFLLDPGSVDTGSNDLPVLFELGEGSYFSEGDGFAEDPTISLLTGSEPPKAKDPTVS
# How it was run: as §1
# [4] = molecular target: T2, SPIC (Homo sapiens, UniProt Q8N5J4 1-248); details: protein: recombinant; tags: N-terminal GST; dsDNA, one strand shown
# T2 sequence: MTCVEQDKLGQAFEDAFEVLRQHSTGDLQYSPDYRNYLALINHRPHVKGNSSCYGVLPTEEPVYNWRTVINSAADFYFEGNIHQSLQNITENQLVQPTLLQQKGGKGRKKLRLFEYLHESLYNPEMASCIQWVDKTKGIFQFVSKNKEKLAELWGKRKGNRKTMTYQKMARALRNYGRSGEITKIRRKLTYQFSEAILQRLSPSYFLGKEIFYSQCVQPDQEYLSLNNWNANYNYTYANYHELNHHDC
# How it was run: as §1
# [5] = molecular target: ELF4 (Homo sapiens, UniProt Q99607 1-663); details: protein: recombinant; tags: N-terminal GST; dsDNA, one strand shown
# Sequence of ELF4 (Q99607 whole entry): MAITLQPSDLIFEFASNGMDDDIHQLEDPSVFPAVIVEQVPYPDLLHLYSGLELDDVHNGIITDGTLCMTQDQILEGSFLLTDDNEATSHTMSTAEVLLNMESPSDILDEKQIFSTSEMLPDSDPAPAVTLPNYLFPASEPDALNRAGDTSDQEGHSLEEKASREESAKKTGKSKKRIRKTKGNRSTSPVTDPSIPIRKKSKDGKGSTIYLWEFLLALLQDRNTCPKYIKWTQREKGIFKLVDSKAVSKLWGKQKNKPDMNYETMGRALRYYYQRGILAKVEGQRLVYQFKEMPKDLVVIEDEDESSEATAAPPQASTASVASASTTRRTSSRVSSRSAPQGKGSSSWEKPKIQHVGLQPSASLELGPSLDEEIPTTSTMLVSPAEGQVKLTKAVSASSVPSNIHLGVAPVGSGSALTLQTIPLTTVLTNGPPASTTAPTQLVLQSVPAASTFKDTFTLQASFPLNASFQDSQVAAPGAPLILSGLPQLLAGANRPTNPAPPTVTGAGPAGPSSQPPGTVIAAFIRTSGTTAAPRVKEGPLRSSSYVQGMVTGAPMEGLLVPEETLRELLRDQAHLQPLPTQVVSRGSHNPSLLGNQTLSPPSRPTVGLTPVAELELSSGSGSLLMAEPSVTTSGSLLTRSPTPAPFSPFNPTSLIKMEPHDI
# How it was run: as §1
# [6] = molecular target: T3, ELK4 (Homo sapiens, UniProt P28324-2 1-405); details: protein: recombinant; tags: N-terminal GST; dsDNA, one strand shown
# T3 sequence: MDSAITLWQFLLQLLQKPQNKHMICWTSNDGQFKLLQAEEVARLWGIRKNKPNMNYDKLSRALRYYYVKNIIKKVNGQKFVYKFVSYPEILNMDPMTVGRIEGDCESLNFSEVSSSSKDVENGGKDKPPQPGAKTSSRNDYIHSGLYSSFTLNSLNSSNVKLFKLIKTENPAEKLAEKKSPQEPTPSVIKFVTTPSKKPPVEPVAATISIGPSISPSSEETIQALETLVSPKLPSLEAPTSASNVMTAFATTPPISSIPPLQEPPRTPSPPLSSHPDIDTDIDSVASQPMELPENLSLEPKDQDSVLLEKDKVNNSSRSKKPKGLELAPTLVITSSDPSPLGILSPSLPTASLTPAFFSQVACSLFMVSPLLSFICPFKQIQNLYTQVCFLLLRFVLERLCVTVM
# How it was run: as §1
# [7] = molecular target: T4, ETV2 (Homo sapiens, UniProt O00321 1-342); details: protein: recombinant; tags: N-terminal GST; dsDNA, one strand shown
# T4 sequence: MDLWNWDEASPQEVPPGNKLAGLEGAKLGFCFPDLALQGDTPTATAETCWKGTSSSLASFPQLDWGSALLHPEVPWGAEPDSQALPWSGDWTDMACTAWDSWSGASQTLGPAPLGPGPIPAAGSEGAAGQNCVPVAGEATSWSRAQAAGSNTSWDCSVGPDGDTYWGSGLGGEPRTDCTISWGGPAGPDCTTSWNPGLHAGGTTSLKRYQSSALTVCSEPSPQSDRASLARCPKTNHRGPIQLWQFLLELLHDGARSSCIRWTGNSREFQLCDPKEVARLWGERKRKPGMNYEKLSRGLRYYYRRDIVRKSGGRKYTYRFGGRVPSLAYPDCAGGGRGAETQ
# How it was run: as §1
# [8] = molecular target: T5, ELF3 (Homo sapiens, UniProt P78545 1-371); details: protein: recombinant; tags: N-terminal GST; dsDNA, one strand shown
# T5 sequence: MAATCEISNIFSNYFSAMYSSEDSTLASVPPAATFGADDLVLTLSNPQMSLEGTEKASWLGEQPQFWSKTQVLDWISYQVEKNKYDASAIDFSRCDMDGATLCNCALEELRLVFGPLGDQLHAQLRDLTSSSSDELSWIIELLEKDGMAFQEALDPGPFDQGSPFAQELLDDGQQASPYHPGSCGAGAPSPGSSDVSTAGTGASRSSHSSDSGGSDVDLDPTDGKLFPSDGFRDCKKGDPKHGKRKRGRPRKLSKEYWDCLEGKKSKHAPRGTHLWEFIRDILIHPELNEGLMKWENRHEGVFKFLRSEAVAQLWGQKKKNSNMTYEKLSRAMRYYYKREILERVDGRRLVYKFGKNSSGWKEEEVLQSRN
# How it was run: as §1
# [9] = molecular target: CRX (Homo sapiens, UniProt O43186 1-299); details: protein: recombinant; tags: N-terminal GST; dsDNA, one strand shown
# Sequence of CRX (O43186 whole entry): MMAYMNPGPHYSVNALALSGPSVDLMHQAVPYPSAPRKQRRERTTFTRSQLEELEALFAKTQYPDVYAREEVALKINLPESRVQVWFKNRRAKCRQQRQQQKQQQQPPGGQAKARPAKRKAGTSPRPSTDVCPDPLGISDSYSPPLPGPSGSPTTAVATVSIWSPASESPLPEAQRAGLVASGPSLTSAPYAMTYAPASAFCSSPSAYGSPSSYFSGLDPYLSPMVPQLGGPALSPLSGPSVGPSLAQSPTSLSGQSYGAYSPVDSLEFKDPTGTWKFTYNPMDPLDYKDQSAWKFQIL
# How it was run: as §1
# [10] = molecular target: ETV1 (Homo sapiens, UniProt P50549 1-477); details: protein: recombinant; tags: N-terminal GST; dsDNA, one strand shown
# Sequence of ETV1 (P50549 whole entry): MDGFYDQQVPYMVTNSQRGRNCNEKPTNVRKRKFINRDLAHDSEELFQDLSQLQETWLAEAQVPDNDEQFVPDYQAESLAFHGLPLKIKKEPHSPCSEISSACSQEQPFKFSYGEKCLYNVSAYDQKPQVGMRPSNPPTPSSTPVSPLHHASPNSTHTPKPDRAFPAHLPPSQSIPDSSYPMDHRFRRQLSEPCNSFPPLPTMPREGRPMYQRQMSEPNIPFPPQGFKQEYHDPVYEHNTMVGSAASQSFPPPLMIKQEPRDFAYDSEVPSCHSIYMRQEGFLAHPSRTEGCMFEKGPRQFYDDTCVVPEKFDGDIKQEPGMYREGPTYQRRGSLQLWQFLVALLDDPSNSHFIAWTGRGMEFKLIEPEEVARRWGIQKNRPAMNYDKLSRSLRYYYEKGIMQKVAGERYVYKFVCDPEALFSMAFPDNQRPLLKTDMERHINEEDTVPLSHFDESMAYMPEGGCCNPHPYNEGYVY
# How it was run: as §1
# [11] = molecular target: T6, ERF (Homo sapiens, UniProt P50548 1-548); details: protein: recombinant; tags: N-terminal GST; dsDNA, one strand shown
# T6 sequence: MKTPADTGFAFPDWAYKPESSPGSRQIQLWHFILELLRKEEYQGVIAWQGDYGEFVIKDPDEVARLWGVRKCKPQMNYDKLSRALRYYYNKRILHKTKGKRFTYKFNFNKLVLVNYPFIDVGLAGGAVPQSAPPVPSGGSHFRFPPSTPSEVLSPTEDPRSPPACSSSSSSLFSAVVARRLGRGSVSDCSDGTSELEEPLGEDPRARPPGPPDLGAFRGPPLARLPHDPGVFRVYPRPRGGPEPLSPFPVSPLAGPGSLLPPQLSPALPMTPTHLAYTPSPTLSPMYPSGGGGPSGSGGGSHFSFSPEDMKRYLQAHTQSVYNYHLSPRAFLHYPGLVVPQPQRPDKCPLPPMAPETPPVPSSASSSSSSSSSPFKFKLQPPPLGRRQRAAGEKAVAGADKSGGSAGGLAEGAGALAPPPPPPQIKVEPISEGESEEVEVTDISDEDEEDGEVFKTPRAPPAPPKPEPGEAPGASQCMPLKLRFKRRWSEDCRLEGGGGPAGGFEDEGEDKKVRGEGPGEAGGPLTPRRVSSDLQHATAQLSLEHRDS
# How it was run: as §1
# [12] = molecular target: T7, ETV3L (Homo sapiens, UniProt Q6ZN32 1-361); details: protein: recombinant; tags: N-terminal GST; dsDNA, one strand shown
# T7 sequence: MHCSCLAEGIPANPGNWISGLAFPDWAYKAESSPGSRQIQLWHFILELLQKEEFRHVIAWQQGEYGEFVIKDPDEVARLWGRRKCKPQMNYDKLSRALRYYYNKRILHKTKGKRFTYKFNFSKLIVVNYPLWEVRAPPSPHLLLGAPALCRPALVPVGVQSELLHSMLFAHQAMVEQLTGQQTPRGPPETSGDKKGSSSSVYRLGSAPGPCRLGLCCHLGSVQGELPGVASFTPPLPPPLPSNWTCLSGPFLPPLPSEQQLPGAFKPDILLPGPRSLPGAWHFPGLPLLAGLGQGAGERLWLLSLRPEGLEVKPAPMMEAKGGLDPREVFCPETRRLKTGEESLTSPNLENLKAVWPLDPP
# How it was run: as §1
# [13] = molecular target: T8, ETS2 (Homo sapiens, UniProt P15036 1-469); details: protein: recombinant; tags: N-terminal GST; dsDNA, one strand shown
# T8 sequence: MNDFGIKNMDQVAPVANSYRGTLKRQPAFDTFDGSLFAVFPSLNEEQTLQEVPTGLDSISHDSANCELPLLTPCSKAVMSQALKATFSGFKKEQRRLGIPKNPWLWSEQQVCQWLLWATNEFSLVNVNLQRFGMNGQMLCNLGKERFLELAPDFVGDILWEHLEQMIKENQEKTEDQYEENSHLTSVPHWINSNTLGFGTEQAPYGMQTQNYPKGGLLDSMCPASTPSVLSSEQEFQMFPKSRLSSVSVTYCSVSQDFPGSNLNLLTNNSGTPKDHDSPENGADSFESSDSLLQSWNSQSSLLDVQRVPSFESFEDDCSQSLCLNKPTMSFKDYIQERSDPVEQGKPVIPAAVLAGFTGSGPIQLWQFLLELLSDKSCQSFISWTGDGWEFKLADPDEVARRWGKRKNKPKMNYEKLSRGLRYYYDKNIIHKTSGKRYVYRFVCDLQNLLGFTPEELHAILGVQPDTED
# How it was run: as §1
# [14] = molecular target: T9, SPDEF (Homo sapiens, UniProt O95238 1-335); details: protein: recombinant; tags: N-terminal GST; dsDNA, one strand shown
# T9 sequence: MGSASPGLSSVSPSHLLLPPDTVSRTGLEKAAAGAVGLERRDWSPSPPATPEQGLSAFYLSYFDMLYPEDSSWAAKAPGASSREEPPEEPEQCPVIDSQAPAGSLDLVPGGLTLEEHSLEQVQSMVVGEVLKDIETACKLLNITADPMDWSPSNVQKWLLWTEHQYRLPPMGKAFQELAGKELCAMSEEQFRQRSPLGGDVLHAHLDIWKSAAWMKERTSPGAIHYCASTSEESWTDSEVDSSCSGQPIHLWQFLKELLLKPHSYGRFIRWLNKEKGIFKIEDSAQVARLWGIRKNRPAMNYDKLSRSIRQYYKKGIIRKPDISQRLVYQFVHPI
# How it was run: as §1
# [15] = molecular target: T10, ETV7 (Homo sapiens, UniProt Q9Y603 1-341); details: protein: recombinant; tags: N-terminal GST; dsDNA, one strand shown
# T10 sequence: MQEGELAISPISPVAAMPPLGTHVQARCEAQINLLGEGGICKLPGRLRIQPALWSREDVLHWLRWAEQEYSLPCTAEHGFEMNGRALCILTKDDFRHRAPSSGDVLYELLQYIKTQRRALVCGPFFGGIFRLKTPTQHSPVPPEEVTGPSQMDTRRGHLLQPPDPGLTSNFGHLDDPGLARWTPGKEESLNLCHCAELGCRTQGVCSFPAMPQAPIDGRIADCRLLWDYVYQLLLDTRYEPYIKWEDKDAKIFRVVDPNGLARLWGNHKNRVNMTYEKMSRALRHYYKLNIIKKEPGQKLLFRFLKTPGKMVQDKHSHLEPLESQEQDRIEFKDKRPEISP
# How it was run: as §1
# [16] = molecular target: T11, ELF5 (Homo sapiens, UniProt Q9UKW6-2 1-255); details: protein: recombinant; tags: N-terminal GST; dsDNA, one strand shown
# T11 sequence: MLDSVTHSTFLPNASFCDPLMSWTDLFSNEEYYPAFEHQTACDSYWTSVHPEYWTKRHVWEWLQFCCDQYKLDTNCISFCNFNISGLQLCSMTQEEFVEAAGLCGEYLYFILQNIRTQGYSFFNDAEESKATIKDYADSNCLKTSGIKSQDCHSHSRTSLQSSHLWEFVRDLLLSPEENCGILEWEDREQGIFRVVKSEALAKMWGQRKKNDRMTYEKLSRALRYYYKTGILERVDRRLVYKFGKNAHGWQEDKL
# How it was run: as §1
# [17] = molecular target: T12, ETV3 (Homo sapiens, UniProt P41162-2 1-143); details: protein: recombinant; tags: N-terminal GST; dsDNA, one strand shown
# T12 sequence: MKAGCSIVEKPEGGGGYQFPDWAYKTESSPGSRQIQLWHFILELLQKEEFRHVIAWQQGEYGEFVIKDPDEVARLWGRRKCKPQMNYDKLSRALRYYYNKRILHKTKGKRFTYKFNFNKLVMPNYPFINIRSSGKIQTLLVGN
# How it was run: as §1
# [18] = molecular target: ETV6 (Homo sapiens, UniProt P41212 1-452); details: protein: recombinant; tags: N-terminal GST; dsDNA, one strand shown
# Sequence of ETV6 (P41212 whole entry): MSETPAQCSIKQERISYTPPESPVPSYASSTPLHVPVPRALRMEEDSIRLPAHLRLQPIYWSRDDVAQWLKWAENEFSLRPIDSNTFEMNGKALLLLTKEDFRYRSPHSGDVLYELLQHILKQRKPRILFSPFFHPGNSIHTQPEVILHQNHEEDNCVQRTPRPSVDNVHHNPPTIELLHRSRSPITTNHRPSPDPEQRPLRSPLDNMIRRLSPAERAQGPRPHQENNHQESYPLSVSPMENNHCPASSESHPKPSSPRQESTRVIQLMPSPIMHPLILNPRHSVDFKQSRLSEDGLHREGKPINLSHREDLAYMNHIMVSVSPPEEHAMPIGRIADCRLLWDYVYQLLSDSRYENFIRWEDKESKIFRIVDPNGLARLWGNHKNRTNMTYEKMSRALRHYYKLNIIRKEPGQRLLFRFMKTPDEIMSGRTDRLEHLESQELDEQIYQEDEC
# How it was run: as §1
sequence,measurement,setting,value
ACTCAA,binding signal,[1],"1.23 fold enrichment (6-mer frequency, TF over GST control)"
same,binding signal,[2],"1.16 fold enrichment (6-mer frequency, TF over GST control)"
same,binding signal,[3],"1.07 fold enrichment (6-mer frequency, TF over GST control)"
same,binding signal,[4],"1.17 fold enrichment (6-mer frequency, TF over GST control)"
same,binding signal,[5],"1.16 fold enrichment (6-mer frequency, TF over GST control)"
same,binding signal,[6],"1.18 fold enrichment (6-mer frequency, TF over GST control)"
same,binding signal,[7],"1.15 fold enrichment (6-mer frequency, TF over GST control)"
same,binding signal,[8],"1.12 fold enrichment (6-mer frequency, TF over GST control)"
same,binding signal,[9],"1.12 fold enrichment (6-mer frequency, TF over GST control)"
same,binding signal,[10],"1.15 fold enrichment (6-mer frequency, TF over GST control)"
same,binding signal,[11],"1.16 fold enrichment (6-mer frequency, TF over GST control)"
same,binding signal,[12],"1.21 fold enrichment (6-mer frequency, TF over GST control)"
same,binding signal,[13],"1.23 fold enrichment (6-mer frequency, TF over GST control)"
same,binding signal,[14],"1.16 fold enrichment (6-mer frequency, TF over GST control)"
same,binding signal,[15],"1.05 fold enrichment (6-mer frequency, TF over GST control)"
same,binding signal,[16],"1.15 fold enrichment (6-mer frequency, TF over GST control)"
same,binding signal,[17],"1.13 fold enrichment (6-mer frequency, TF over GST control)"
same,binding signal,[18],"1.26 fold enrichment (6-mer frequency, TF over GST control)"
